Source: PubChem BioAssay
For part of these data: Results with a measured potency or affinity are listed apart. This is one part of the list. Active and inactive are the calls of the source.

Assays:
[1] = molecular target: Inward rectifier potassium channel 2 (Mus musculus) (UniProt P35561); assay: inhibition of Kir2.1 inward rectifier potassium flux – cell-based, FluxOR thallium flux, duplicate, confirmation (AID 2032;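 active means Primary-screen hit whose thallium flux fell at least 3 control SD below untreated wells in both duplicates, with normal baseline fluorescence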); settings: Kir2.1-expressing cells, FluxOR thallium flux fluorescence, at 10 µM; stronger effect = lower value
Inward rectifier potassium channel 2 (Mus musculus), sequence (P35561 whole entry, looked up): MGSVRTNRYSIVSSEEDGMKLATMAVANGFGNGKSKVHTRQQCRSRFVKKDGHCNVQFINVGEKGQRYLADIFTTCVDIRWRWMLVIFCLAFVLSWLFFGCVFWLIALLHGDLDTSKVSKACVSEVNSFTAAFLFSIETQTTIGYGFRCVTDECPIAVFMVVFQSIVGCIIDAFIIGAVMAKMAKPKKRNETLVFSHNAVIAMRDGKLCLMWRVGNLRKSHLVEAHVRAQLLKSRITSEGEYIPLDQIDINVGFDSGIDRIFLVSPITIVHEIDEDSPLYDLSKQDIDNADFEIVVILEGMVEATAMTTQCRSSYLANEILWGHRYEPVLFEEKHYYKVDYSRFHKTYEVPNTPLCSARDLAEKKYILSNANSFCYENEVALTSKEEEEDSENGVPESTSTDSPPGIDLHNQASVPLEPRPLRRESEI

[2] = parental HEK293 cell activity, no Kir2.1 – FluxOR thallium flux, duplicate, single concentration, counter-screen for Kir2.1 inhibitor project, confirmation (AID 2105); settings: parental HEK293 cells, FluxOR thallium flux fluorescence, at 10 µM; 0% = unstimulated blank wells;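 on FluxOR signal as % of negative control (100 = no effect): percent is based on the flux ratio of peak minus minimum fluorescence over baseline F0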
[3] = parental CHO-K1 cell activation, no KCNQ2 – FluxOR thallium flux, duplicate, counter-screen for KCNQ2 potentiator project, confirmation (AID 2282;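 active means signal rise of at least 3 SD above the untreated control mean, in both duplicate wells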;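 further: counter screen of KCNQ2 potentiator hits so any rise reflects channel-independent effects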); settings: parental CHO-K1 cells, FluxOR thallium flux fluorescence; at 10 µM; stronger effect = higher value; zero = vehicle mean+3SD, 100% = vehicle-minus-blank window
[4] = molecular target: Potassium voltage-gated channel subfamily KQT member 1 (Homo sapiens) (UniProt P51787); assay: KCNQ1 activation in stable CHO cells – cell-based, FluxOR thallium flux, selectivity assay for KCNQ2 potentiator project, confirmation (AID 2283;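 active means fluorescence ratio rise of at least 3 SD of vehicle wells above their mean, in both replicate wells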;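 further: 0% = vehicle mean plus 3 SD and 100% = vehicle minus unstimulated blank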); settings: FluxOR thallium flux fluorescence, at 10 µM, stronger effect = higher value, beyond 3SD, as % of vehicle-control signal
Potassium voltage-gated channel subfamily KQT member 1 (Homo sapiens), sequence (P51787 whole entry, looked up): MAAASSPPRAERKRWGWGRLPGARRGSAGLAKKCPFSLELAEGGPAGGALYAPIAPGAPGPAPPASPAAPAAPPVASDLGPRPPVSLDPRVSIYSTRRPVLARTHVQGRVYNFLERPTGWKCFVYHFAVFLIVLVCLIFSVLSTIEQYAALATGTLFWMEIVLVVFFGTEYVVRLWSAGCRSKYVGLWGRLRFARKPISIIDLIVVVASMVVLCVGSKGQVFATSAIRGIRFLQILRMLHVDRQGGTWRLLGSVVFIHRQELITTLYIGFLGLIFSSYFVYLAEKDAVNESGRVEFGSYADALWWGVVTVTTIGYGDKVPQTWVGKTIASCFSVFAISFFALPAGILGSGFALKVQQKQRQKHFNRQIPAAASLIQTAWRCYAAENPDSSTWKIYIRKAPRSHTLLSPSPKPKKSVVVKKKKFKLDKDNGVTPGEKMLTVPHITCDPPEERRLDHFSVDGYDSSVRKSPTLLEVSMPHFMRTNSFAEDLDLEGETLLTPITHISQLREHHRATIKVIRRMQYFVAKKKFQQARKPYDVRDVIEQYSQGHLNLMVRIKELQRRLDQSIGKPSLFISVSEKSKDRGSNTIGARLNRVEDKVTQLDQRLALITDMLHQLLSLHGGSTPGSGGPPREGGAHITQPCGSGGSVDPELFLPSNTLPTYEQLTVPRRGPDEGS

[5] = molecular target: Potassium voltage-gated channel subfamily KQT member 2 (Rattus norvegicus) (UniProt O88943); assay: KCNQ2 potassium channel activity enhancers – cell-based, CHO, FluxOR thallium flux, duplicate, confirmation (AID 2287;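 active means fluorescence ratio rising 3 SD or more over the vehicle control mean in both replicates, plus primary screen hit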;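 further: peak minus minimum thallium fluorescence divided by baseline after K/Tl stimulus; 0% = vehicle mean plus 3 SD and 100% = vehicle minus unstimulated blank difference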); settings: CHO-KCNQ2 cells, FluxOR thallium flux fluorescence; at 10 µM; stronger effect = higher value
[6] = molecular target: Inward rectifier potassium channel 2 (Mus musculus) (UniProt P35561); assay: PubChem AID 2345; settings: HEK293 Kir2.1, FluxOR thallium flux fluorescence; at 10 µM; stronger effect = higher value;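 further: 0% = vehicle mean plus 3 SD and 100% = vehicle minus no-stimulus blank window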
[7] = molecular target: Potassium voltage-gated channel subfamily KQT member 2 (Rattus norvegicus) (UniProt O88943); assay: W236L mutant KCNQ2 current enhancers – cell-based, rat KCNQ2 W236L, CHO, automated patch clamp, mechanism study for KCNQ2 potentiator project (AID 2558;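 active means current increase at least 3 SD of the untreated controls above them in both duplicate recordings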); settings: at 25 µM
[8] = nonspecific flux increase, KCNQ1-free cells – parental CHO cells, counter-screen for KCNQ1 potentiator project (AID 493006;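 active means duplicate-averaged activation above buffer control mean plus 5 SD of those controls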;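 further: fluorescence ratio of max minus min over baseline after K+ and Tl+ depolarization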); settings: parental CHO-K1 cells, FluxOR thallium flux, at 10 µM; stronger effect = higher value
[9] = molecular target: Potassium voltage-gated channel subfamily KQT member 1 (Homo sapiens) (UniProt P51787); assay: enhancement of KCNQ1 channel thallium flux – FluxOR thallium flux, CHO cells, duplicates, confirmation (AID 493007;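 active means potentiation averaged over duplicate wells exceeding buffer-only control mean by more than 3 SD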;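 further: 0% = buffer-only wells and 100% = R-L3 activator control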); settings: KCNQ1 cell line, FluxOR thallium flux fluorescence, at 10 µM; stronger effect = higher value, % of reference activator effect, buffer zero
[10] = molecular target: Potassium voltage-gated channel subfamily KQT member 2 (Rattus norvegicus) (UniProt O88943); assay: KCNQ2 thallium flux enhancement – KCNQ2-CHO-K1 cells, selectivity assay for KCNQ1 potentiator project (AID 493009;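 active means mean duplicate potentiation above the buffer control mean plus 5 SD of buffer wells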;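 further: assay conditions were tuned for KCNQ1 rather than KCNQ2 modulators; signal is max minus min fluorescence divided by baseline after thallium stimulus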); settings: FluxOR thallium flux fluorescence, at 10 µM; stronger effect = higher value, scaled: buffer 0, activator control 100
[11] = molecular target: Potassium voltage-gated channel subfamily KQT member 1 (Homo sapiens) (UniProt P51787); assay: KCNQ1 activators by electrophysiology – IonWorks patch clamp, KCNQ1-CHO cells, orthogonal assay for KCNQ1 potentiator project, confirmation (AID 493184;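 active means current rise at least 3 SD above the untreated control mean in each of two repeat wells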); settings: automated patch clamp current, at 10 µM; stronger effect = higher value
[12] = molecular target: Short transient receptor potential channel 4 (Mus musculus) (UniProt Q9QUQ5); assay: DAMGO-gated TRPC4 membrane potential modulation – cell-based, second specificity screen, HEK293 TRPC4/mu-opioid, selectivity assay for TRPC6 inhibitor project, confirmation (AID 2776;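 active means compounds whose fluorescence signal differed from control wells by over 3 SD, either direction, in both duplicate plates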); settings: HEK293 TRPC4/MOR, membrane potential dye fluorescence, at 10 µM, channel activated by saturating DAMGO dose; stronger effect = higher value
Short transient receptor potential channel 4 (Mus musculus), sequence (Q9QUQ5 whole entry, looked up): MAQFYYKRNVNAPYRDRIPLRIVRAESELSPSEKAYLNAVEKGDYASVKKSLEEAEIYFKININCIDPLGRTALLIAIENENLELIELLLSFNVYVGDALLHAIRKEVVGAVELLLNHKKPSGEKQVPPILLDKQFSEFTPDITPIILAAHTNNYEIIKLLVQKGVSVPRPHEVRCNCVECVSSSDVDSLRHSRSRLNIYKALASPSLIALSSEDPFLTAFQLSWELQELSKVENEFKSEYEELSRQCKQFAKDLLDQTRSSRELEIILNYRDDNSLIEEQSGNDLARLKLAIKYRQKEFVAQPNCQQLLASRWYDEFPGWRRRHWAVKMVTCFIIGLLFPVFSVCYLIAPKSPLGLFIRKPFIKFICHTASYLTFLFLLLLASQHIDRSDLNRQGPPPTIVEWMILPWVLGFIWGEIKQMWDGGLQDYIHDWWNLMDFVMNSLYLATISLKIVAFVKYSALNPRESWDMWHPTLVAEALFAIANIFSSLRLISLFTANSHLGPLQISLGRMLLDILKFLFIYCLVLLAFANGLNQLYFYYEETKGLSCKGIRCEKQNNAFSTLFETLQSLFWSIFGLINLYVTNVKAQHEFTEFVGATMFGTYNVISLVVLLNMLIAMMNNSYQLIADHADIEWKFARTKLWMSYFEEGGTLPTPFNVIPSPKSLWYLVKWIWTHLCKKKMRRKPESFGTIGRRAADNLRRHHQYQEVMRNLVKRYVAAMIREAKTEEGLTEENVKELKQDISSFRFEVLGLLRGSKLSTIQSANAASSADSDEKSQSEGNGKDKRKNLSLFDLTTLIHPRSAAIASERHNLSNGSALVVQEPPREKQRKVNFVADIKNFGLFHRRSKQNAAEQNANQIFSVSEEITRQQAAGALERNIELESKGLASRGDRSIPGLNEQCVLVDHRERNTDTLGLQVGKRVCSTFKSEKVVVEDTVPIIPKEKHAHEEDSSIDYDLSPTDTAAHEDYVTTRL

[13] = system: transient receptor potential cation channel C4 (TRPC4), mouse; assay: membrane potential change in TRPC4 cells – cell-based, HEK293 TRPC4/mu-opioid, membrane potential dye, selectivity assay for TRPC6 inhibitor project, confirmation (AID 2777;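 active means rise or fall in signal beyond 3 SD of buffer-only wells in both replicate plates, either sign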;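 further: integrated kinetic ratio of fluorescence range over baseline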); settings: membrane potential fluorescence, at 10 µM
[14] = parental HEK293 depolarization signal interference – cell-based, second counter screen, counter-screen for TRPC6 inhibitor project, confirmation (AID 2779;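 active means membrane potential signal moving either way by over 3 SD of the maximum-effect control, in both duplicate plates, meaning non-specific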); settings: parental HEK293 membrane potential dye fluorescence; at 10 µM; maximal acetylcholine challenge after compound addition
[15] = nonspecific voltage dye signal in HEK293 – cell-based, parental HEK293, counter-screen for TRPC6 inhibitor project, confirmation (AID 2780;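 active means membrane potential signal shifting up or down by more than 3 SD of buffer-only wells, on both duplicate plates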;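 further: plate controls were buffer EC0 wells for no effect and acetylcholine ECmax wells for full effect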); settings: parental HEK293 membrane potential dye fluorescence; at 10 µM
[16] = molecular target: Short transient receptor potential channel 6 (Mus musculus) (UniProt Q61143); assay: blockers of TRPC6 cation channel activity – HEK293 cells, membrane potential dye, duplicate, confirmation (AID 488960;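 active means fluorescence ratio falls more than 5 SD below the full-stimulation control mean, in both duplicate runs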;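 on inhibition: integrated fluorescence ratio of peak minus minimum over baseline after agonist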); settings: ACh-evoked depolarization, at 10 µM; stronger effect = higher value
Short transient receptor potential channel 6 (Mus musculus), sequence (Q61143 whole entry, looked up): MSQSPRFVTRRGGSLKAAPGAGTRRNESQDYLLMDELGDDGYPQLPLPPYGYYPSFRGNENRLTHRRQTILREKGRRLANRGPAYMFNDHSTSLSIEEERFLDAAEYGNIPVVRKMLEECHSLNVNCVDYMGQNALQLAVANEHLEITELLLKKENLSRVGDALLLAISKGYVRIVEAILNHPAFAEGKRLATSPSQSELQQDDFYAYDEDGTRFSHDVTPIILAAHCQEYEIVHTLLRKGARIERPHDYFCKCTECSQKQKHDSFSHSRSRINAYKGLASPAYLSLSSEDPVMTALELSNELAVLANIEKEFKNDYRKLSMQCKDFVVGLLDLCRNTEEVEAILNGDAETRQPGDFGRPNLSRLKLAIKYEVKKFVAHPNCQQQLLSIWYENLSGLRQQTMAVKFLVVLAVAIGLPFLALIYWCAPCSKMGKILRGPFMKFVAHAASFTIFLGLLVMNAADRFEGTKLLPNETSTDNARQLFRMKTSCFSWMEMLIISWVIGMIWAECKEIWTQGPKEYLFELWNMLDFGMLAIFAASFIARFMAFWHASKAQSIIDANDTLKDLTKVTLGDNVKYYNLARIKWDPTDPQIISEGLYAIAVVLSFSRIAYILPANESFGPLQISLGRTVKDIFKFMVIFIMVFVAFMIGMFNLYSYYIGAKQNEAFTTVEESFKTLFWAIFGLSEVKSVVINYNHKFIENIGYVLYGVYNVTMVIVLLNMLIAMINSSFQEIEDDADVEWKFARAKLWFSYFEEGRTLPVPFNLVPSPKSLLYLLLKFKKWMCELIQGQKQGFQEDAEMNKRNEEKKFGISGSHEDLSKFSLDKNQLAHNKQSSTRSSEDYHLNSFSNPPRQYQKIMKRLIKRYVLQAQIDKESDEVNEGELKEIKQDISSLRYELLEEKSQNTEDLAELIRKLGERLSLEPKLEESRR

[17] = molecular target: Short transient receptor potential channel 6 (Mus musculus) (UniProt Q61143); assay: mouse TRPC6 channel activators, confirmation, HEK293 cells, membrane potential dye, duplicate (AID 488961;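 active means ratio signal rise beyond 5 SD above unstimulated control wells' mean, seen in both duplicate runs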); settings: HEK293-TRPC6 membrane potential dye fluorescence, FDSS, at 10 µM; stronger effect = higher value
[18] = system: TRPC4 beta (transient receptor potential cation channel C4), mouse; assay: TRPC4 cation channel opening, retest – cell-based, Fluo4 calcium, HEK293 TRPC4beta/mu-opioid, duplicates, 10 µM, confirmation (AID 2426;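 active means fluorescence ratio normalized to control raised more than 50% in primary screen plus both repeat runs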); settings: Fluo4 calcium fluorescence, at 10 µM; stronger effect = higher value
[19] = system: transient receptor potential cation channel C4 beta (TRPC4), mouse; assay: TRPC4 cation channel opening, second retest – cell-based, second round, Fluo4, HEK293 TRPC4beta/mu-opioid, 1 µM, confirmation (AID 2461;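 active means primary screen active and over 50% activation in each of two duplicate runs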); settings: Fluo4 calcium fluorescence, at 1 µM; stronger effect = higher value
[20] = system: TRPC4 (transient receptor potential cation channel C4 beta), mouse; assay: potentiation of DAMGO EC20 TRPC4 response – cell-based, second round, Fluo-4, HEK293 TRPC4beta/mu-opioid, 1 µM, confirmation (AID 2554;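 active means primary screen hit whose fluorescence ratio, in both repeats, exceeds the weak agonist control mean by 3 SD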); settings: DAMGO EC20, Fluo-4 calcium flux, at 1 µM; stronger effect = higher value
[21] = system: TRPC4 beta (transient receptor potential cation channel C4), mouse; assay: potentiation of DAMGO EC20 TRPC4 response – cell-based, Fluo-4, HEK293 TRPC4beta/mu-opioid, confirmation (AID 2555;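 active means primary screen hit whose calcium fluorescence ratio, in both repeats, exceeds the weak agonist control mean by 3 SD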); settings: DAMGO EC20, Fluo-4 calcium flux, at 10 µM; stronger effect = higher value
[22] = molecular target: Short transient receptor potential channel 4 (Mus musculus) (UniProt Q9QUQ5); assay: blockers of DAMGO-evoked TRPC4 calcium flux – cell-based, Fluo4, HEK293 TRPC4beta/mu-opioid, confirmation (AID 2636;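 active means calcium signal cut by more than 3 SD below the full-agonist control yet still positive, in both repeats and the earlier primary screen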); settings: at 10 µM; stronger effect = higher value
[23] = molecular target: Short transient receptor potential channel 4 (Mus musculus) (UniProt Q9QUQ5); assay: blockers of DAMGO-evoked TRPC4 calcium flux – cell-based, second round, Fluo4, HEK293 TRPC4beta/mu-opioid, 1 µM, confirmation (AID 2637;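 active means calcium signal ratio cut to more than 3 SD under the fully stimulated control mean yet still positive, in both repeats and the primary screen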); settings: at 1 µM; stronger effect = higher value
[24] = molecular target: Short transient receptor potential channel 4 (Mus musculus) (UniProt Q9QUQ5); assay: calcium entry via TRPC4 opening agents – cell-based, HEK293 TRPC4/mu-opioid, Fluo-4 calcium, dose response (AID 434937;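 active means primary screen activator hit with a dose response curve and TRPC4 channel activation at any tested dose; inactive means no activation, no dose response, or not a primary hit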)
[25] = molecular target: Short transient receptor potential channel 4 (Mus musculus) (UniProt Q9QUQ5); assay: potentiation of DAMGO-evoked TRPC4 calcium signal – cell-based, HEK293 TRPC4/mu-opioid, Fluo-4 calcium, EC20 DAMGO, dose response (AID 434941;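 active means earlier screen potentiator hit that boosts the TRPC4 ion channel at some dose, with a dose response; inactive means no potentiation, no dose response, or not a prior hit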;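 further: calcium entry triggered by an EC20 dose of DAMGO at the co-expressed mu-opioid receptor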)
[26] = molecular target: Short transient receptor potential channel 4 (Mus musculus) (UniProt Q9QUQ5); assay: block of DAMGO-driven TRPC4 calcium entry – cell-based, HEK293 TRPC4/mu-opioid, Fluo-4 calcium, dose response (AID 434942;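 active means primary screen inhibitor hit that blocks the TRPC4 channel at some tested dose, yielding a dose curve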)
[27] = molecular target: Short transient receptor potential channel 6 (Mus musculus) (UniProt Q61143); assay: TRPC6 blockade by TRPC4 inhibitor hits – cell-based, HEK293, membrane potential dye, duplicate, selectivity assay for TRPC4 inhibitor project, confirmation (AID 434948;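 active means active in primary screen and both duplicates, each dropping signal beyond three positive-control SD with fluorescence still positive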); settings: HEK293 TRPC6, membrane potential dye fluorescence, at 10 µM, stimulated with maximal-effect acetylcholine; stronger effect = higher value
[28] = molecular target: Short transient receptor potential channel 6 (Mus musculus) (UniProt Q61143); assay: TRPC6 opening by TRPC4 activator hits – cell-based, HEK293, membrane potential dye, duplicate, selectivity assay for TRPC4 activator project, confirmation (AID 434950;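 active means membrane potential signal rise above negative control mean plus 3 SD in both duplicates, also active in the earlier TRPC4 screen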); settings: HEK293 TRPC6, membrane potential fluorescence, at 10 µM; activation: stronger effect = higher value; outcome: activation
[29] = molecular target: Short transient receptor potential channel 6 (Mus musculus) (UniProt Q61143); assay: positive modulators of mouse TRPC6 channel – HEK293 cells, membrane potential dye, duplicate, selectivity assay for TRPC4 potentiator project, confirmation (AID 434952;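 active means compound raising the membrane signal above positive-control mean plus 3 SD in both repeats, and a primary screen hit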); settings: HEK293 TRPC6, membrane potential dye fluorescence, at 10 µM, maximal acetylcholine added after compound; stronger effect = higher value
[30] = molecular target: Short transient receptor potential channel 4 (Mus musculus) (UniProt Q9QUQ5); assay: calcium flux activators in TRPC4/5HT1a cells, counter-screen for TRPC4 activator project, cell-based, second counter screen, HEK293 TRPC4/5HT1a, Fluo-4 (AID 434977;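 active means calcium signal rise above buffer-control mean plus 5 SD in both duplicates, and also a hit in the primary screen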); settings: Fluo-4 calcium flux, at 10 µM; stronger effect = higher value
[31] = serotonin-gated TRPC4 signal block – cell-based, second counter screen, HEK293 TRPC4/5HT1a, Fluo-4, counter-screen for TRPC4 inhibitor project, confirmation (AID 434978;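 active means primary screen active whose calcium signal fell more than 3 SD beyond the full-serotonin control mean in both duplicate plates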;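 further: serotonin given first at submaximal then at maximal dose after compound preincubation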); settings: Fluo-4 calcium flux, at 10 µM, serotonin added to trigger calcium flux; stronger effect = higher value
[32] = system: TRPC4 (mouse), co-expressed with 5HT1a in HEK293; assay: enhancement of serotonin-evoked TRPC4 response – cell-based, second counter screen, HEK293 TRPC4/5HT1a, Fluo-4, counter-screen for TRPC4 potentiator project, confirmation (AID 434979;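 active means signal rise over 3 SD above mean of control wells given weak agonist, in both repeats and first screen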); settings: Fluo-4 calcium flux, at 10 µM, serotonin added at its EC20 dose; stronger effect = higher value
[33] = nonspecific calcium rise without TRPC4 – cell-based, HEK293 mu-opioid receptor line, counter-screen for TRPC4 activator project, confirmation (AID 449723;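 active means hit in primary screen, with calcium signal over 5 SD above buffer well mean in both duplicates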;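 further: counter screen cells carry the mu-opioid receptor alone and lack TRPC4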); settings: HEK293 mu-opioid cells, Fluo-4 calcium fluorescence, at 10 µM; stronger effect = higher value
[34] = nonspecific potentiation of DAMGO calcium response – cell-based, HEK293 mu-opioid receptor line, counter-screen for TRPC4 allosteric potentiator project, confirmation (AID 449724;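 active means calcium signal rise more than 3 SD above the low-dose agonist control mean, in both duplicate plates and the primary screen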); settings: HEK293 mu-opioid receptor cells, Fluo-4 calcium flux, at 10 µM, compound added before EC20 DAMGO stimulus; stronger effect = higher value

CCOC(=O)c1sc(=S)n2c1[nH]c(=O)c1ccc(C(=O)OC)cc12
inactive: outcome [1] | activity increase over 3SD of controls [3] -16.8% | activity over 3SD threshold [6] -43.9% | outcome [7] | outcome [11]
active: FluxOR signal as % of negative control (100 = no effect) [2] 174% | activation over 3SD threshold [4] 4.8% | potentiation, less the hit threshold [5] 26.7% | activation [8] 383% | potentiation [9] 108% | potentiation [10] 351%

O=C(NC(Nc1nc2ccc([N+](=O)[O-])cc2s1)(C(F)(F)F)C(F)(F)F)c1ccccc1
active: inhibition [12] 45% | activity change, negative = inhibition [13] 60.8% | membrane potential signal change [15] 36.6% | inhibition [16] 93.7%
inactive: outcome [1] | outcome [2] | outcome [14]

N#Cc1c(-c2ccccc2)nc(SCc2cccc(C(F)(F)F)c2)[nH]c1=O
active: FluxOR signal as % of negative control (100 = no effect) [2] 58% | potentiation, less the hit threshold [5] 6%
inactive: outcome [1] | activity increase over 3SD of controls [3] -8.3% | activation over 3SD threshold [4] -15% | activity over 3SD threshold [6] -39.2% | outcome [7]

Cc1cc2oc3ccc(NCCC4CCCN4C)cc3c(=O)c2cc1C (centres undefined)
inactive: outcome [1] | outcome [14] | outcome [16] | outcome [17]
active: FluxOR signal as % of negative control (100 = no effect) [2] 67.5% | inhibition [12] 63% | activity change, negative = inhibition [13] 8.34% | membrane potential signal change [15] 5.47%

O=C(OCC(=O)N1CCOCC1)c1cccc(S(=O)(=O)N2CCCc3ccccc32)c1
active: potentiation [32] 10.2%
inactive: outcome [18] | outcome [19] | outcome [20] | outcome [21] | outcome [22] | outcome [23] | outcome [24] | outcome [25] | outcome [26] | outcome [27] | outcome [28] | outcome [29] | outcome [30] | outcome [31] | outcome [33] | outcome [34]

COc1ccc(NC(=O)CCCC2CCCCC2)c(OC)c1
inactive: activity increase over 3SD of controls [3] -19.3% | activation over 3SD threshold [4] -6.1% | outcome [7]
active: potentiation, less the hit threshold [5] 80%
